Test results published in PubChem BioAssay (EPA / NIEHS).
Results filed as inconclusive are left out. Calls of active or inactive are those of the source. How the source made its calls, unless noted: active means hit-call score of the fitted dose curve at least 0.9, where 1 is the maximum; inactive means score below 0.9.

Test: CCTE_Harrill_HTTr_Viability_MCF7: CCTE's 6-hour Cell Viability Assessment for the High-Throughput Transcriptomics (HTTr) Platform, in MCF-7 cells cultured in DMEM + 10% fetal bovine serum, Harrill Lab (AID 2284010)
How it was run: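 Cells were dosed with chemicals in an eight-point dilution series, imaged 6 hours later for propidium iodide uptake, and the endpoint was analyzed by bidirectional fitting against DMSO as negative control.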
For CCCCCCCCCCCCCO, the outcome was “inactive”.
For COC(=O)c1ccc(O)cc1, the outcome was “inactive”.
With COc1cc(-c2nc(NC(=O)c3cc4cc(C)cc(C)c4n3CC(=O)O)sc2CCC2CCCCC2)c(OC)cc1Cl the outcome was “inactive”.
For CCCCN(CCCC)CCCC, the outcome was “inactive”.
For Cc1cc(NC(=O)C(=O)O)cc(C)c1Oc1ccc(O)c2c1CCC2, the outcome was “inactive”.
With Cc1nc(C)nc(N2C[C@@H](C)N(c3ccnc([C@@H](C)O)n3)[C@@H](C)C2)n1 the outcome was “inactive”.
For CCCCCCCCCCCCCCCC, the outcome was “inactive”.
In the case of NC(=O)Cn1c(=O)cc(CCN2CCN(c3nccc4sccc34)CC2)c2ccc(F)cc21, the outcome is reported as “inactive”.
In the case of C1CCC(SSC2CCCCC2)CC1, the outcome is reported as “inactive”.
In the case of CC(=O)OC/C=C(\C)CCC=C(C)C, the outcome is reported as “inactive”.
In the case of Oc1ccc2ccccc2c1N=Nc1ccccc1, the outcome is reported as “inactive”.
In the case of CCCCCCOCCO, the outcome is reported as “inactive”.
For O=C(OCCCCCOC(=O)c1ccccc1)c1ccccc1, the outcome was “inactive”.
With Cc1cccc(Nc2cc(Cl)nc(SCC(=O)O)n2)c1C the outcome was “inactive”.
In the case of Cc1nc(-c2ccc3c(c2)CCN(CCC2CCC(NC(=O)/C=C/c4ccc(F)cc4)CC2)CC3)no1 (stereo not drawn), the outcome is reported as “inactive”.
With O=C(N[C@@H](Cc1ccccc1)[C@@H](O)C(=O)N1C[C@@H](O)[C@@H](O)C1)c1cc2cc(Cl)ccc2[nH]1 the outcome was “inactive”.
With Cc1c(C(=O)O)c(O)cc2c1C(=O)c1c(O)c([C@@H]3O[C@H](CO)[C@@H](O)[C@H](O)[C@H]3O)c(O)c(O)c1C2=O the outcome was “inactive”.
In the case of O=[N+]([O-])C(CO)(CO)CO, the outcome is reported as “inactive”.
In the case of CCc1c(C(=O)NN2CCCCC2)nn(-c2ccc(Cl)cc2Cl)c1-c1ccc(Br)cc1, the outcome is reported as “inactive”.
In the case of COCCOC[C@H](CC1(C(=O)NC2CCC(C(=O)O)CC2)CCCC1)C(=O)Oc1ccc2c(c1)CCC2 (stereo partly drawn), the outcome is reported as “inactive”.
For Nc1ccc(S(=O)(=O)c2ccc(N)cc2)cc1, the outcome was “inactive”.
With Cc1ccc(C)c(C)c1 the outcome was “inactive”.
For CCCCCCCCCCCC(=O)OC, the outcome was “inactive”.
With CCOC(=O)CCC(=O)OCC the outcome was “inactive”.
With Oc1ccc2c(c1)OC[C@@H](N1CCC(O)(c3ccc(F)cc3)CC1)[C@H]2O the outcome was “inactive”.
In the case of CC(=O)OCCOCCOCCOC(C)=O, the outcome is reported as “inactive”.
With COc1cc(S(=O)(=O)O)c(C)cc1N=Nc1c(O)ccc2cc(S(=O)(=O)O)ccc12 the outcome was “inactive”.
For CCCCC(CC)COC(=O)CC(C(=O)OCC(CC)CCCC)S(=O)(=O)O (stereo not drawn), the outcome was “inactive”.

Test: CCTE_Harrill_HTTr_Apoptosis_MCF7: CCTE's 6-hour Apoptosis Assessment for the High-Throughput Transcriptomics (HTTr) Platform, in MCF-7 cells cultured in DMEM + 10% fetal bovine serum, Harrill Lab (AID 2284011)
How it was run: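 Read-out: CellEvent Caspase 3/7 Green signal by high content imaging, gain-of-signal indicating apoptosis. MCF-7 cells, DMEM + 10% FBS, eight-point dilution series, 6 h exposure. Curves fitted bidirectionally relative to DMSO negative control.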
In the case of CCCCCCCCCCCCCO, the outcome is reported as “inactive”.
With COC(=O)c1ccc(O)cc1 the outcome was “inactive”.
In the case of COc1cc(-c2nc(NC(=O)c3cc4cc(C)cc(C)c4n3CC(=O)O)sc2CCC2CCCCC2)c(OC)cc1Cl, the outcome is reported as “inactive”.
For CCCCN(CCCC)CCCC, the outcome was “inactive”.
With Cc1cc(NC(=O)C(=O)O)cc(C)c1Oc1ccc(O)c2c1CCC2 the outcome was “inactive”.
With Cc1nc(C)nc(N2C[C@@H](C)N(c3ccnc([C@@H](C)O)n3)[C@@H](C)C2)n1 the outcome was “inactive”.
In the case of CCCCCCCCCCCCCCCC, the outcome is reported as “inactive”.
For NC(=O)Cn1c(=O)cc(CCN2CCN(c3nccc4sccc34)CC2)c2ccc(F)cc21, the outcome was “inactive”.
In the case of C1CCC(SSC2CCCCC2)CC1, the outcome is reported as “inactive”.
With CC(=O)OC/C=C(\C)CCC=C(C)C the outcome was “inactive”.
In the case of Oc1ccc2ccccc2c1N=Nc1ccccc1, the outcome is reported as “inactive”.
With CCCCCCOCCO the outcome was “inactive”.
In the case of O=C(OCCCCCOC(=O)c1ccccc1)c1ccccc1, the outcome is reported as “inactive”.
In the case of Cc1cccc(Nc2cc(Cl)nc(SCC(=O)O)n2)c1C, the outcome is reported as “inactive”.
For Cc1nc(-c2ccc3c(c2)CCN(CCC2CCC(NC(=O)/C=C/c4ccc(F)cc4)CC2)CC3)no1 (stereo not drawn), the outcome was “inactive”.
With O=C(N[C@@H](Cc1ccccc1)[C@@H](O)C(=O)N1C[C@@H](O)[C@@H](O)C1)c1cc2cc(Cl)ccc2[nH]1 the outcome was “inactive”.
In the case of Cc1c(C(=O)O)c(O)cc2c1C(=O)c1c(O)c([C@@H]3O[C@H](CO)[C@@H](O)[C@H](O)[C@H]3O)c(O)c(O)c1C2=O, the outcome is reported as “inactive”.
For O=[N+]([O-])C(CO)(CO)CO, the outcome was “inactive”.
With CCc1c(C(=O)NN2CCCCC2)nn(-c2ccc(Cl)cc2Cl)c1-c1ccc(Br)cc1 the outcome was “inactive”.
With COCCOC[C@H](CC1(C(=O)NC2CCC(C(=O)O)CC2)CCCC1)C(=O)Oc1ccc2c(c1)CCC2 (stereo partly drawn) the outcome was “inactive”.
In the case of Nc1ccc(S(=O)(=O)c2ccc(N)cc2)cc1, the outcome is reported as “inactive”.
With Cc1ccc(C)c(C)c1 the outcome was “inactive”.
For CCCCCCCCCCCC(=O)OC, the outcome was “inactive”.
For CCOC(=O)CCC(=O)OCC, the outcome was “inactive”.
With Oc1ccc2c(c1)OC[C@@H](N1CCC(O)(c3ccc(F)cc3)CC1)[C@H]2O the outcome was “inactive”.
With CC(=O)OCCOCCOCCOC(C)=O the outcome was “inactive”.
With COc1cc(S(=O)(=O)O)c(C)cc1N=Nc1c(O)ccc2cc(S(=O)(=O)O)ccc12 the outcome was “inactive”.
In the case of CCCCC(CC)COC(=O)CC(C(=O)OCC(CC)CCCC)S(=O)(=O)O (stereo not drawn), the outcome is reported as “inactive”.

Test: CCTE_Harrill_HTTr_CellCount_MCF7: CCTE's Cell Proliferation Assessment for the High-Throughput Transcriptomics (HTTr) Platform, Harrill Lab (AID 2284012; active means hit-call score of the fitted dose curve at least 0.9, where 1 is the maximum;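 further: count of Hoechst-stained nuclei per well by high-content imaging in MCF-7 cells; cells exposed to compound for six hours; intended direction is loss of nuclei count meaning fewer cells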)
How it was run: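 Chemicals in eight-point dilution series are added to MCF-7 cells for six hours, nuclei are stained with Hoechst and imaged, and per-well nuclei counts are fitted in both directions relative to DMSO controls.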
With CCCCCCCCCCCCCO the outcome was “inactive”.
In the case of COC(=O)c1ccc(O)cc1, the outcome is reported as “inactive”.
With Cc1nc(C)nc(N2C[C@@H](C)N(c3ccnc([C@@H](C)O)n3)[C@@H](C)C2)n1 the outcome was “inactive”.
In the case of NC(=O)Cn1c(=O)cc(CCN2CCN(c3nccc4sccc34)CC2)c2ccc(F)cc21, the outcome is reported as “inactive”.
For Oc1ccc2ccccc2c1N=Nc1ccccc1, the outcome was “inactive”.
For O=C(OCCCCCOC(=O)c1ccccc1)c1ccccc1, the outcome was “inactive”.
In the case of Cc1nc(-c2ccc3c(c2)CCN(CCC2CCC(NC(=O)/C=C/c4ccc(F)cc4)CC2)CC3)no1 (stereo not drawn), the outcome is reported as “inactive”.
For O=C(N[C@@H](Cc1ccccc1)[C@@H](O)C(=O)N1C[C@@H](O)[C@@H](O)C1)c1cc2cc(Cl)ccc2[nH]1, the outcome was “inactive”.
For Cc1c(C(=O)O)c(O)cc2c1C(=O)c1c(O)c([C@@H]3O[C@H](CO)[C@@H](O)[C@H](O)[C@H]3O)c(O)c(O)c1C2=O, the outcome was “inactive”.
With O=[N+]([O-])C(CO)(CO)CO the outcome was “inactive”.
For CCc1c(C(=O)NN2CCCCC2)nn(-c2ccc(Cl)cc2Cl)c1-c1ccc(Br)cc1, the outcome was “inactive”.
For Nc1ccc(S(=O)(=O)c2ccc(N)cc2)cc1, the outcome was “inactive”.
In the case of CCCCCCCCCCCC(=O)OC, the outcome is reported as “inactive”.
In the case of CCOC(=O)CCC(=O)OCC, the outcome is reported as “inactive”.
With Oc1ccc2c(c1)OC[C@@H](N1CCC(O)(c3ccc(F)cc3)CC1)[C@H]2O the outcome was “inactive”.
In the case of COc1cc(S(=O)(=O)O)c(C)cc1N=Nc1c(O)ccc2cc(S(=O)(=O)O)ccc12, the outcome is reported as “inactive”.
In the case of CCCCC(CC)COC(=O)CC(C(=O)OCC(CC)CCCC)S(=O)(=O)O (stereo not drawn), the outcome is reported as “inactive”.
